High-throughput results: PubChem BioAssay, National Center for Advancing Translational Sciences (NCATS)
Most compounds without a hit are left out; they make up all but 7.1% or so of the library.
MCF10A rerep – induces DNA re-replication in MCF 10a normal breast cells; MCF 10A DNA re-replication, Hoechst nuclear intensity, 48 h; Potency, µM (titrated, usually from 46.1 µM), for inactives: top-dose activity, positive = re-replication, hits mostly activators; 2.9% of 350,000 active; also: % of control where 0% means no effect; nearly all actives have a fitted effect of over 50% in size
SW480 rerep – DNA re-replication induction in SW480 cells; SW480 DNA re-replication, Hoechst DNA content imaging, 48 h; Potency, µM (titrated, usually from 46.1 µM), for inactives: top-dose re-replication activation, hits mostly activators; 1.8% of 340,000 active; also: % of control where 0% means no effect; nearly all actives have a fitted effect of over 55% in size
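Image-based DNA-content assay: after two days of treatment, nuclei were labelled with the DNA dye Hoechst and imaged, and hits were compounds raising the count of nuclei showing high fluorescence intensity.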
p53 reactivation – mutant p53 re-activation in reporter cells | H1299 p53-A138V BP100-luciferase reporter, luminescence, 24 h | Potency, µM (highest dose often 92.2 µM), without a hit: top-dose activity change, positive = activation, usual class: activators | 0.063% of 320,000 active | AID 504706; also: % of control where 0% means no effect; nearly all actives have a fitted effect of over 45% in size
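p53-null H1299 cells stably carrying temperature-sensitive p53-A138V and a BP100-luciferase reporter were pinned with compounds (4-point, 1:5 series) and held 24 hrs at 37 deg C. Luminescence was read 10 min after detection reagent.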
AT treatment – candidate therapy for ataxia-telangiectasia. Potency, µM (series often up to 57.5 µM), inactives show at the top dose activation, usual class: activators. F2112 A-T fibroblasts, KAP-1 phosphorylation AlphaLISA; neocarzinostatin DNA damage 30 min before lysis. 0.19% of 320,000 active; also: % of control where 0% means no effect; nearly all actives have a fitted effect of over 45% in size
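ATM-like activity read as KAP-1 phosphorylation via AlphaLISA donor/acceptor antibody pairs after lysis and 6 hr at 25C. Cells were ATM-null patient fibroblasts (F2112, hTERT), dosed 60 min, then exposed to the DSB inducer NCS for 30 min.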
ELG1 repair inh – inhibitors of ELG1-dependent DNA repair in HEK293T cells. HEK293T ELG1-luciferase reporter, luminescence, 16 h; DNA damage induced by 5-fluorouridine. Potency, µM (doses to about 46.1 µM), inactives show at the highest dose activity change, negative = inhibition, actives largely listed as inhibitors. 2.3% of 330,000 active; also: % is scaled to controls: 0 for no effect and ±100 for the full control effect; nearly all actives have a fitted effect of over 55% in size
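Quantitative HTS, concentration-response format. 2,000 cells/well co-treated with 5-fluorouridine and compound, 16 hr in 5% CO2 at 37 °C; ONE-Glo luminescence read after 30 min.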
ELG1 genotox – inducers of genotoxicity in HEK293T ELG1-luciferase cells; HEK293T ELG1-luciferase reporter, luminescence, 16 h; Potency, µM (series often up to 46 µM), for the others: at the top dose activity change, positive = activation, usual class: activators; 1.3% of 330,000 active; also: % of control where 0% means no effect; nearly all actives have a fitted effect of over 60% in size
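Quantitative HTS format in 1536-well plates. HEK293T ELG1-luciferase reporter cells receive test compound and are incubated 16 hr at 37 °C, 5% CO2; ONE-Glo added, 30 min room temperature, then luminescence read.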
The depositor's hits bear a star; [ ] = another dose, or the depositor's remark. Calls follow the shape of the dose curve; as a rule, active = well fitted curve in the direction sought with a large enough effect; inconclusive = small, poorly fitted or top-dose-only effect, or another doubt; inactive = no such curve, though single readings can be large; an effect the other way counts as inactive or inconclusive. Potency is read from the fitted curve at half-maximal effect.

For O=C(NCCCO)/C(=C/c1ccc(-c2cccc([N+](=O)[O-])c2)o1)NC(=O)c1ccccc1 the results were MCF10A rerep 1%, SW480 rerep -8%, p53 reactivation -4%, AT treatment 6%, ELG1 repair inh 4% and ELG1 genotox 0%.
`COCCC(C(=O)Oc1c(C(C)(C)C)cc(C)cc1C(C)(C)C)c1ccccc1` (stereo not given) gave MCF10A rerep -10%, SW480 rerep -5%, p53 reactivation 11%, AT treatment 14%, ELG1 repair inh inconclusive and ELG1 genotox 1%.
Cc1cc(/C=N/NC(=O)c2ccccc2F)c(C)n1-c1ccccc1 was read as MCF10A rerep 2%, SW480 rerep -6%, p53 reactivation inconclusive, AT treatment -2%, ELG1 repair inh inconclusive and ELG1 genotox inconclusive.
For O=C(C1CCCN(S(=O)(=O)c2ccc(F)cc2)C1)N(Cc1cccs1)C1CC1 (stereo not given) the results were MCF10A rerep 15%, SW480 rerep 7%, p53 reactivation -1%, AT treatment 12%, ELG1 repair inh 12µM* and ELG1 genotox -28%.
For O=C(CN1C(=O)/C(=C\c2ccccc2Br)Oc2ccccc21)NCCCN1CCOCC1 the results were MCF10A rerep 8%, SW480 rerep -4%, p53 reactivation -4%, AT treatment 4%, ELG1 repair inh 8% and ELG1 genotox 0%.
For Cc1c(CCO)c(=O)n2c([nH]c3ccccc32)c1C#N the results were MCF10A rerep -4%, SW480 rerep -7%, p53 reactivation -2%, AT treatment 5%, ELG1 repair inh -23% and ELG1 genotox -3%.
COc1ccc(C2C(C#N)=C(N)Oc3cc4c(cc32)OCO4)cc1 (stereo not given) was read as MCF10A rerep 21µM*, SW480 rerep inconclusive, p53 reactivation 2%, AT treatment -10%, ELG1 repair inh inconclusive and ELG1 genotox -5%.
For COc1ccc(C(=O)CSc2nc3ncccc3[nH]2)cc1OC the results were MCF10A rerep 6%, SW480 rerep -2%, p53 reactivation -1%, AT treatment 0.79µM*, ELG1 repair inh -3% and ELG1 genotox -5%.
For C[C@H](CN1c2ccccc2Sc2cccnc21)N(C)C the results were MCF10A rerep 8% and SW480 rerep -4%.
`O=C(Nc1nc2ccccc2s1)c1ccccc1[N+](=O)[O-]` gave MCF10A rerep 0.73µM*, SW480 rerep -24%, p53 reactivation 28µM*, AT treatment -1%, ELG1 repair inh inconclusive and ELG1 genotox inconclusive.
For CC1(C)CN(C(=S)Nc2ccc(F)cc2F)C1=O the results were MCF10A rerep 1%, SW480 rerep -20%, p53 reactivation 3%, AT treatment -12%, ELG1 repair inh 4% and ELG1 genotox -1%.
`CN1CCN(c2nc(Nc3cccc(C(F)(F)F)c3)nc(N3CCOCC3)n2)CC1` gave MCF10A rerep 12%, SW480 rerep inconclusive, p53 reactivation -1%, AT treatment 3%, ELG1 repair inh inconclusive and ELG1 genotox inconclusive.
Screening Cc1cccc(NC(=O)CSc2nc(C3CC3)nc3ccccc23)c1 returned MCF10A rerep inconclusive, SW480 rerep 15%, p53 reactivation -4%, AT treatment 13%, ELG1 repair inh inconclusive and ELG1 genotox -25%.
Screening c1ccc(Nc2nc(-c3ccncc3)nc3ccccc23)cc1 returned MCF10A rerep 17%, SW480 rerep 3%, p53 reactivation -5%, AT treatment 10%, ELG1 repair inh 2.1µM* and ELG1 genotox 6%.
